An excerpt weighted towards active compounds, which were near 4.1% of everything screened.
RecA intein inh: Mtb RecA intein splicing inhibition. inhibition, % (test concentration not listed). cell-free RecA intein splicing, fluorescence. 0.75% of 290,000 active; in the data active = inhibition above about 30%
Mtb FBA inh: Mtb fructose-bisphosphate aldolase inhibition | P9WQA3 | purified M. tuberculosis FBA, fluorescence read-out | inhibition, % at 1 µM | 2.3% of 360,000 active | AID 588726
Mtb UGM inh: inhibitors of M. tuberculosis UDP-galactopyranose mutase; purified UGM, fluorescence polarization probe displacement; P9WIQ1; inhibition, % at 10 µM; 0.06% of 320,000 active; in the data active = inhibition above about 10%, passing the limit was not always enough
Target sequence (P9WIQ1 whole entry, looked up): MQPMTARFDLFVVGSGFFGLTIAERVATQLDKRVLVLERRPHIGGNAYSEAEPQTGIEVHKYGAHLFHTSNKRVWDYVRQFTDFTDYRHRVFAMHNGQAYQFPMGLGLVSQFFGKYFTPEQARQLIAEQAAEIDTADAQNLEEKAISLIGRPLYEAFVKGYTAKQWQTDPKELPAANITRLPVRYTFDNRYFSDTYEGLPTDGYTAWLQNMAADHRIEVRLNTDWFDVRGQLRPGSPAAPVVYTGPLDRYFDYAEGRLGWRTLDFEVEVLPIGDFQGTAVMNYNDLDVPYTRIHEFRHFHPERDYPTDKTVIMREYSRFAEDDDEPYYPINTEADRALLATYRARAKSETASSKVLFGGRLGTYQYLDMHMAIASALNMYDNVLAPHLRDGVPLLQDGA
BH1578 lux ind: induces V. cholerae light production without autoinducers | V. cholerae BH1578 lux reporter, luminescence, 6 h | activation, % at 18.7 µM | 0.16% of 350,000 active | AID 588436; in the data active = activation mostly above about 9.7%, no sharp cut-off
GDH-TPI counter-1: inhibits GDH-TPI coupling enzymes, artifact for Mtb FBA screen | inhibition, % at 4.8 µM | 1.2% of 360,000 active | GDH-TPI coupled enzyme counterscreen, NADH absorbance; in the data active = inhibition above about 30%
Rv3671c protease: Rv3671c (M. tuberculosis) protease inhibition; inhibition, % at 5.96 µM; P9WHR9; 0.048% of 320,000 active; in the data active = inhibition above about 38%;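 note: extracellular domain of Rv3671c used as enzyme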
Mtb FBA confirm: confirmation of M. tuberculosis fructose-bisphosphate aldolase inhibitors. shares compounds with Mtb FBA inh. purified M. tuberculosis FBA, fluorescence read-out. inhibition, % at 1 µM. 78% of 5,600 active. AID 651616
GDH-TPI counter-2: counter-screen for M. tuberculosis FBA inhibitors: GDH-TPI coupled enzyme inhibition; GDH-TPI coupled enzyme counterscreen, fluorescence; AID 652141; shares compounds with Mtb FBA inh; 81% of 5,600 active; inhibition, % at 1 µM; in the data active = inhibition above about 10%
GDH-TPI DR: inhibits GDH-TPI coupling enzymes in dose response. shares compounds with Mtb FBA inh. GDH-TPI coupled enzyme assay, fluorescence, artifact counterscreen. IC50, µM. 79% of 170 active; call rule not given here
A number is an active result; - = inactive; . = not tested or not shown; + = active, no number. Cut-off read from the data, not from the text of the source, unless noted: active = inhibition above about 27%; inactive = the rest.

SMILES	RecA intein inh	Mtb FBA inh	Mtb UGM inh	BH1578 lux ind	GDH-TPI counter-1	Rv3671c protease	Mtb FBA confirm	GDH-TPI counter-2	others
CC(C)n1ncc2c(C(=O)NCC(=O)Nc3ccccc3Br)cc(C3CC3)nc21	.	30	-	-	-	-	-	-
CC(Oc1ccc2c(-c3ccccc3)cc(=O)oc2c1)C(=O)NCCN1CCOCC1 (stereo unspecified)	-	-	-	-	-	-	.	.
Nc1nnnn1/N=C/c1ccc(Br)cc1	-	-	-	-	-	.	.	.
CC(C)=CCOc1ccc2c(C)c(CCC(=O)N3C[C@H]4C[C@@H](C3)c3cccc(=O)n3C4)c(=O)oc2c1C	.	82.3	.	-	-	.	101.6	92.1
Cn1c2ccccc2c(=O)c2cc(C#CC3=CCCCC3)ccc21	.	86	-	-	-	-	151	113
O=C(CSc1ccccc1F)NCC(c1ccco1)N1CCCCC1 (stereo unspecified)	.	-	.	-	-	.	.	.
COc1cccc(C=Nc2ccccc2C(=O)Nc2nccs2)c1OC	-	68.4	-	-	-	-	156.1	125.9
COC(=O)c1cnn(-c2ccc(Cl)cc2)c1/C=N/NC(N)=S	-	45	-	-	-	-	67	35
COc1cc2[nH]c3c(=O)n(N)c(=O)[nH]c3c2cc1OC	-	34	-	-	-	-	-	-
Cc1noc(/C=C/N(C)C)c1S(=O)(=O)N1CCCC(C(=O)N2CCCCC2)C1 (stereo unspecified)	-	-	-	-	-	-	.	.
Cc1ccccc1N(CC(=O)N1CCN(c2ccccc2)CC1)S(C)(=O)=O	-	28	-	-	-	-	52	37
Cn1c(=O)c2[nH]c(SCc3cccnc3)nc2n(C)c1=S	.	-	.	-	-	.	.	.
Cc1cc2nc(-c3ccccc3)c(CC(C)(C)C)n2c(C)c1Br	.	-	.	.	.	.	.	.
OCCNc1nc(-c2ccccc2)c2cc(Cl)ccc2n1	-	39	-	-	-	-	123	104
CCOC(=O)c1ccc(Nc2ncnc3ccc(C)cc23)cc1	-	-	-	-	-	-	.	.
COC(=O)C1=CN(c2cccc(Cl)c2)C=C(C(=O)OC)C1c1cccc(OC)c1	-	54	-	-	-	.	111	94
Cc1cc(C)c(Cn2c(=O)[nH][nH]c2=O)cc1Cn1c(=O)[nH][nH]c1=O	.	-	.	-	-	.	.	.
CCC1(C)Cc2[nH]c(=O)c(C#N)cc2CO1 (stereo unspecified)	-	69	-	-	-	-	-	-
COc1ccc(NC(=O)C2(C)Cc3c(-c4ccc(N(C)C)cc4)ccnc3O2)cc1OC (stereo unspecified)	.	29	.	-	-	.	-	-	GDH-TPI DR=1.2
Cc1ccc2nc(NCCO)nc(-c3ccccc3)c2c1	-	37	-	-	-	-	73	48
CCN(C(=O)CN1C(=O)S/C(=C\C=C\c2ccccc2)C1=O)C1CCS(=O)(=O)C1 (stereo unspecified)	-	-	-	-	-	-	.	.
COC(=O)C1=CNC=C(C(=O)OC)C1c1cccc2ccccc12	-	-	-	-	-	-	.	.
Cc1cc(OCC(=O)NC(Cc2ccc(Cl)cc2)C(=O)O)c2c3c(c(=O)oc2c1)CCCC3 (stereo unspecified)	.	70.5	-	-	-	-	-	-
COc1ccccc1CCNC(=O)c1cc(C2CC2)nc2c1cnn2C(C)C	.	-	.	-	-	.	.	.
CCOc1ccc2oc(C(=O)OCC(=O)NCC3CCCO3)c(C)c2c1 (stereo unspecified)	.	39	.	-	-	.	-	13
SMILES	RecA intein inh	Mtb FBA inh	Mtb UGM inh	BH1578 lux ind	GDH-TPI counter-1	Rv3671c protease	Mtb FBA confirm	GDH-TPI counter-2	others
O=C(CCCn1c(=S)[nH]c2ccccc2c1=O)NCCSCc1ccccc1	-	-	-	-	-	-	.	.
COc1ccc(-c2ccc(CCC(=O)O)n2NC(N)=O)cc1	-	-	-	-	-	-	.	.
COc1ccc(-n2nnnc2C(c2ccccc2OC(F)(F)F)N2CCN(C/C=C/c3ccccc3)CC2)cc1 (stereo unspecified)	.	-	.	.	.	.	.	.
Cc1cc(C)c(C(=O)C(C)OC(=O)c2ccc(Cl)nc2)cc1C (stereo unspecified)	-	-	-	-	-	-	.	.
Cc1cccc(C)c1NC(=S)Nc1ccccc1C(=O)NCc1ccco1	-	39	-	-	-	-	-	-	GDH-TPI DR=-
CCCC(c1nnnn1C(C)(C)CC)N1CCN(C(=O)c2ccco2)CC1 (stereo unspecified)	-	-	-	-	-	-	.	.
COc1ccc(CNC(=O)C2(C)Cc3c(-c4ccc(N(C)C)cc4)ccnc3O2)cc1OC (stereo unspecified)	.	55	.	-	-	.	73	50
NS(=O)(=O)c1ccc(CCNC(=O)COC(=O)c2nc(Cl)ccc2Cl)cc1	.	-	-	-	-	-	.	.
COc1ccc2nc(NCCCNC(=O)c3cc(OC)c(OC)c(OC)c3)c(C#N)cc2c1	-	32	-	-	-	-	-	-	GDH-TPI DR=4.4
CC1=C(C(=O)N2CCOCC2)C(c2ccccc2F)C2=C(CC(C)(C)CC2=O)N1 (stereo unspecified)	-	55	-	-	-	-	84	73
Cn1c(=O)c2c(ncn2CC2OCCO2)n(C)c1=O	-	-	-	-	-	-	.	.
CC1(C(=O)NS(=O)(=O)Cc2ccccc2)CCN1C(=O)Cc1ccccc1Cl (stereo unspecified)	.	-	.	-	-	.	.	.
Cc1ccc2nc(N/N=C/c3ccccc3F)nc(-c3ccccc3)c2c1	-	52	.	-	-	-	-	-
Cc1ccn2c(=O)c(C(=O)O)cnc2c1	-	92	-	-	34	-	92	83
CN(CC(=O)Nc1cccc(F)c1)C(=O)c1cc(=O)[nH]c2ccccc12	.	-	-	-	-	-	.	.
O=C(NNC(=O)C1CCN(C(=O)Nc2ccccc2)CC1)c1ccc([N+](=O)[O-])cc1	.	-	-	-	-	-	.	.
Cc1ccc2oc(-c3ccc(NC(=O)CC(C)C)cc3)nc2c1	-	30	-	-	-	-	39	36
Clc1ccsc1-c1ccnc(-n2cccc2)n1	-	-	-	-	-	-	.	.
O=C(N/N=C/c1ccncc1)c1cnccn1	-	-	-	-	-	-	.	.
O=C(O)c1cc(Cl)nc2ccccc12	-	-	-	-	-	-	.	.
Cc1ccn2c(C(=O)N/N=C/c3ccc(Cl)cc3)c(C)nc2c1	-	-	.	-	-	.	.	.
CCc1cc(=O)oc2cc(C)cc(OCC(=O)NCc3ccncc3)c12	-	49	-	-	-	-	161	137
Nc1[nH]nc2nc3ccccc3cc12	-	-	-	-	-	-	.	.
COc1cc2c(cc1OC)C(C)N(C(=O)c1cc3c(s1)-c1ccccc1OC3)CC2 (stereo unspecified)	-	58.8	-	-	-	-	36.7	32.6
CCN(CC)c1ccc(-c2n[nH]c(=S)n2-c2ccccc2)cc1	-	37	-	-	-	-	86	68
NC(=O)c1nsc(C(=O)N(c2ccccc2F)C(C(=O)NCc2ccccc2)c2ccc(O)cc2)c1N (stereo unspecified)	-	44.8	-	-	-	-	-	-
